From PubChem BioAssay AID1578 (Sanford-Burnham Center for Chemical Genomics, 2009)
The campaign covered roughly 290,000 compounds. About 3,000 (1%) were called active. The sample holds actives, similar compounds and a random draw of the others, so the mix is not that of the screen. A number with no mark means an inactive call. Cut-off read from the data, not from the text of the source: active = inhibition mostly above about 36% (no sharp cut-off); inactive = mostly below about 34%.

Test: NOD1 signaling inhibitors, primary screen, cell-based, luminescence, uHTS (AID 1578);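 note: HEK-293T reporter cells stimulated with the NOD1 agonist gamma-tri-DAP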
Details: NOD1-driven NF-kB luciferase reporter cells, at 4 µM, hits give high values

SMILES	inhibition
CC(C)(C)n1ncc(Oc2ccccc2[N+](=O)[O-])c(Cl)c1=O	12.6%
CCOC(=O)c1c(C)sc2c1N(C(=O)CN(CC)CC)c1cc(Cl)ccc1S2	-0.4%
C/C(=N\NC(=S)Nc1cccc(C)c1)c1ccccc1	-16.7%
COC(=O)c1ccc(Sc2nnnn2-c2ccccc2)c([N+](=O)[O-])c1	48.6%
O=[N+]([O-])c1ccc(Sc2cccc[n+]2[O-])c2nonc12	106% (active)
CCOC(=O)Cc1cc(=O)n2[nH]cc(-c3cccc(Br)c3)c2n1	27.2%
COc1ccc(C(=O)C2CCCN(Cc3ccc4nonc4c3)C2)cc1OC (centres undefined)	-4.5%
O=C(CSc1nnnn1-c1ccc2c(c1)OCCO2)Nc1nc2c(s1)CCCC2	58.5% (active)
O=C(NCc1ccccc1OC(F)(F)F)C1CCC(=O)N(CCc2ccccn2)C1 (centres undefined)	-25.8%
Brc1c(CSc2nc3ccccc3o2)nc2ncccn12	-66.9%
CC(=O)c1cn(CC(=O)Nc2ccccc2F)c2ccccc12	14.5%
O=C(NCc1ccco1)Nc1ccc(OC(F)(F)F)cc1	-6.5%
CCN(CC)C(=O)c1ccc(-c2nnc(Nc3ccc(O)cc3)c3ccccc23)cc1	43%
O=[N+]([O-])c1ccccc1C1Nc2cccc3cccc(c23)N1	105% (active)
COC(=O)c1c(NC(=O)c2cccs2)sc2c1CCC(C)C2 (centres undefined)	-32.6%
CCN1C(=O)/C(=C/N(C(C)=O)c2ccccc2)N(c2ccccc2)C1=S	11.4%
Cc1ccc(-n2cc(-c3ccccc3)c3c(N4CCOCC4)ncnc32)cc1	20.2%
CCc1ccccc1NC(=O)c1cc(-c2ccc(OC)cc2)on1	-2%
Clc1cncc(Cl)c1N/N=C/c1ccccc1	-10.5%
O=C(C1CC1)N1N=C(c2ccncc2)CC1(O)C(F)(F)F (centres undefined)	-21.3%

SMILES	inhibition
CN(c1cc(=O)n2ccccc2n1)C1CCCCC1	-27.9%
C=CCNC(=O)c1ccc2c(=O)n(CCCN3CCCC3=O)c(=S)[nH]c2c1	-17.5%
O=C(O)c1ccc(COc2ccc3c(c2)CCC3)cc1	-2.9%
COc1ccc(CCNC(=O)c2ccc(-c3ccc([N+](=O)[O-])cc3)o2)cc1OC	38.5%
O=C(O)c1ccc(S(=O)(=O)c2ccc3c(c2)C(=O)N(c2ccc(O)cc2)C3=O)cc1	-1.2%
Cc1cc(C)n2nc(SCc3cccc(S(=O)(=O)N(C)C)c3)nc2n1	7.2%
COc1ccccc1-c1nc(-c2ccccn2)no1	27.3%
COc1ccc(OCC(=O)NNc2c3ccccc3nc3ccccc23)cc1	76.7% (active)
Cc1nc2ccc(S(=O)(=O)NCC(=O)N3CCN(c4ccccn4)CC3)cc2s1	8.2%
Cc1cc(C(=O)CCl)c(C)n1-c1ccon1	28.2%
CC(C)[C@@H](N)C(=O)N/N=C/c1ccc2ncccc2c1	-2%
O=[N+]([O-])c1cc(CN2CCN(c3ccccc3)CC2)c(O)c2ncccc12	31.8%
COc1nc(OC)nc(N2CCC(C(=O)NCC3CCCCC3)CC2)n1	-10.9%
CCc1cccc(NC(=O)c2cnn(-c3ccccc3)c2C)c1	-1.5%
CCCc1n[nH]c2c1C(=O)C(C(=O)OC)C(C)(C)C2 (centres undefined)	11.5%
Cc1ccc(/C=N/Nc2cccc(C(=O)O)c2)s1	4.1%
Cc1ccc(S(=O)(=O)N(CC(=O)N2CCC(C)CC2)c2ccccc2)cc1	-4.7%
CCOC(=O)c1ccc(NC(=O)CN2CCc3ccccc3C2)cc1	-2.1%
Cc1cccc(C(=O)N2CCN=C2SCc2ccc([N+](=O)[O-])cc2)c1	41.9% (active)
O=C(/C=C/c1cccc(O)c1)c1cccnc1	-20.2%

SMILES	inhibition
CSc1cccc(NC(=O)CCn2c(=O)c3cccn3c3cccnc32)c1	-16.4%
COCCn1c(C)cc(C(=O)COC(=O)c2ccc(Br)o2)c1C	-30.4%
Cc1cccc(NC(=S)N/N=C(\c2ccccc2)C(C)C)c1	-62.9%
N#C/C(=C\N1CCN(Cc2ccc3c(c2)OCO3)CC1)c1nc2ccccc2s1	24.5%
CCn1ccnc1[C@@H]1C[C@H]2CN(c3ccccc3OC)C(=O)[C@]23CCCN13	-22.3%
CCSc1nsc(NC(=O)Nc2ccc(F)cc2F)n1	26%
Cc1c(NC(=O)C(C#N)=C2CCCCC2)c(=O)n(-c2ccccc2)n1C	-3.8%
Cc1cc(C)c(S(C)(=O)=O)c(S(=O)(=O)c2ccc(Cl)cc2)n1	-33.9%
Cc1ccccc1NC(=O)COC(=O)C1(C)CC1(Cl)Cl (centres undefined)	-11.4%
C[C@H](NC(=O)[C@@H]1Cc2ccccc2CN1)C(=O)NC1CCCC1	-25.1%
O=C1c2ccccc2-c2onc3c(Oc4ccccc4)cc(O)c1c23	-15.3%
Cc1cnc(NC(=O)c2c(-c3ccccc3)noc2C)s1	2.4%
Fc1ccccc1Cn1cnc(NC(=S)NCCc2ccccc2)n1	47.4% (active)
Cc1ccc(-c2noc(C3CCCCC3)n2)cc1	-58.2%
O=C(c1cncc(Br)c1)N1CCc2ccccc2C1	80.2% (active)
Cc1cccc(C)c1NC(=O)NC1(C(=O)N2CCN3CCCC3C2)CCCCC1 (centres undefined)	-19.2%
O=C(c1cccc(F)c1)N1C2C=CC(C2)C1(C(F)(F)F)C(F)(F)F (centres undefined)	23%
CCOC(=O)c1cnn(-c2ccccc2)c1-n1cccc1C(=O)C(=O)N(C)C	-12.4%
COc1ccccc1CCNC(=O)c1ccoc1C	-33.7%
